This passage reports Potency results from PubChem BioAssay (NCATS).

Inconclusive results are not listed. A call without a number means that no potency is given here. Calls of active or inactive are those of the source. The call rests on the fitted dose curve; in most records, active means well fitted inhibition curve with a large enough effect; inconclusive means small, poorly fitted or top-dose-only effect; inactive means flat fitted curve, though single readings scatter.

Calcium and integrin-binding protein 1 (Homo sapiens), sequence (Q99828 whole entry, looked up): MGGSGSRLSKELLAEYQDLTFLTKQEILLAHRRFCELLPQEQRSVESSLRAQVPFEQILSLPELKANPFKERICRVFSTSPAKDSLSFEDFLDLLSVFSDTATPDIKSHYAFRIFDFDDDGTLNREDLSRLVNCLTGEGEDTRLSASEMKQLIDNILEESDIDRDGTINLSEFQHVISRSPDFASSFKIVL

The assay addresses Calcium and integrin-binding protein 1 (Homo sapiens) (UniProt Q99828). As to the kind of experiment: Primary qHTS for Identification of Calcium Integrin Binding Protein 1 (CIB1) Competitor (AID 1508620). Further: top concentration of the series differs between compounds. To be noted: CIB1-GST / FITC-alphaIIb peptide fluorescence polarization; series mostly up to 114 µM. In a few lines: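 Fluorescence polarization competition: GST-tagged CIB1 (1 uM final) preincubated with compound 15 min at room temperature, then FITC-labelled alphaIIb peptide (100 nM final) added. After 15 min at room temperature, polarization read at Ex 480/Em 540.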
For the compound `CN1CCN(c2cccc(CNc3nn4c(=O)c5ccccc5nc4s3)c2)CC1`, the Potency result was “inactive”.

In the case of `Cc1cc2c(s1)c1cnn(Cc3cc(OC(F)(F)F)ccc3F)c(=O)c1n2C`, the Potency result was “inactive”.

As for `Fc1ccc(-c2noc(CCCCSc3nnc(-c4cccc5ccccc45)o3)n2)cc1`, the Potency entry was “inactive”.

Take `Cc1csc(CNc2ncnc3ccc(-c4ccc5c(c4)OCCO5)cc23)c1`: the Potency result was “inactive”.

Turning to `CC(=O)Nc1sc2c(c1C(=O)c1ccccc1)CCN(C(C)C)C2`, the Potency result is “inactive”.

`N#Cc1cccc(Nc2ncc(-c3cccc4ccccc34)o2)c1`: the Potency entry was “inactive”.

Consider `O=C1CC(c2ccccc2)CC2=C1C1(CCCCC1)N=C(Nc1nc3ccccc3o1)N2` (stereo unspecified), for which the Potency result is “inactive”.

On to `O=C1c2ccccc2C(=O)N1c1cccc2cccnc12`, for which the Potency entry is “inactive”.

Consider `COc1ccc(C2Nc3ccccc3C(=O)N2CCO)cc1COc1c(C)cc(NC(C)=O)cc1C` (stereo unspecified), for which the Potency result was “inactive”.

As for `COc1ccc(C(=O)Nc2ccc(-c3nc4ccccc4[nH]3)cc2)cc1OC`, the Potency result is “inactive”.

Turning to `FC(F)(F)c1ccccc1-c1nc2c(c(NCc3ccc(-c4cccnc4)cc3)n1)CCC2`, the Potency result is “inactive”.

Turning to `Cc1cc(C)c(S(=O)(=O)Nc2cccc3cccnc23)c(C)c1`, the Potency entry was “inactive”.

For the compound `CC(C)(C)OC(=O)N1CCN(c2ccc(NCc3ccc(-c4cccc([N+](=O)[O-])c4)o3)cc2)CC1`, the Potency entry is “inactive”.

As for `O=C(Nc1ccccc1)Nc1nc(Nc2cc(F)cc(F)c2)nc(NC2CCCC2)n1`, the Potency result is “inactive”.

Consider `CCOc1ccccc1-c1nnc2n1N=C(c1ccc(OC)c(OC)c1)CS2`, for which the Potency entry is “inactive”.

With `Cc1ccc(N[S+](=O)([O-])c2cc3c(cc2CCc2ccccc2)NC(=O)CO3)cc1C`, the Potency entry was “inactive”.
